# An excerpt weighted towards active compounds, which were near 3% of everything screened.
# GDH-TPI inh: inhibits GDH-TPI coupling enzymes, artifact for Mtb FBA screen; GDH-TPI coupled enzyme counterscreen, NADH absorbance; inhibition, % at 4.8 µM; 360,000 tested, 1.2% active; AID 588335; in the data active = inhibition above about 30%;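 note: 0% = DMSO wells and 100% = wells lacking the enzyme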
# FBA Mtb inh: inhibits M. tuberculosis FBA enzyme; P9WQA3; purified M. tuberculosis FBA, fluorescence read-out; inhibition, % at 1 µM; 360,000 tested, 2.3% active; AID 588726; in the data active = inhibition above about 27%;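 note: 0% = vehicle and 100% = reference inhibitor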
# Target sequence (P9WQA3 whole entry, looked up): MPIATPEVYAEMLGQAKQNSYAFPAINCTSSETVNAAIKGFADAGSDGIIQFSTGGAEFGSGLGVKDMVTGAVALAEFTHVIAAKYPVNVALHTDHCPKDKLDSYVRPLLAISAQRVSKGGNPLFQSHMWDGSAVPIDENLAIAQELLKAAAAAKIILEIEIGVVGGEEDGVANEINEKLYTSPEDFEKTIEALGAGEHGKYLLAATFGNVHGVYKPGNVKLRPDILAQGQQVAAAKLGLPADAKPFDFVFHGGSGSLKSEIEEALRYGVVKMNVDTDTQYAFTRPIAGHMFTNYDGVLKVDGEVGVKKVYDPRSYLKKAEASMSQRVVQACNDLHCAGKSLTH
# Mtb BioA inh: inhibitors of Mycobacterium tuberculosis BioA enzyme. 360,000 tested, 0.096% active. purified M. tuberculosis BioA enzyme, plate reader. inhibition, % at 9.99 µM; in the data active = inhibition above about 40%
# Vc quorum ag: quorum light induction in luxS cqsA deficient V. cholerae | V. cholerae BH1578 lux reporter, luminescence, 6 h | activation, % at 18.7 µM | 350,000 tested, 0.16% active; in the data active = activation mostly above about 9.7%, no sharp cut-off
# The depositor's hits bear a star; i = inactive; . = no result given; + = active, no number.
SMILES,GDH-TPI inh,FBA Mtb inh,Mtb BioA inh,Vc quorum ag
CCOC(=O)c1c(NC(=O)c2ccc(N3C(=O)[C@@H]4[C@H](C3=O)[C@H]3C=C[C@@H]4C3)cc2)sc2c1CC(C)CC2 (some centres undefined),1,137*,.,0
C=C(C)C1Cc2cc3ccc(=O)oc3cc2O1 (centres undefined),15,185*,18,1
O=C(/C=C/c1ccco1)NC(=S)Nc1ccccc1N1CCOCC1,46*,-2,-1,-2
CN(C)/C=N/c1ncc(C(=O)c2ccccc2)s1,32*,1,-1,.
COC(=O)C1=CNC=C(C(=O)OC)C1c1ccccc1Cl,8,+,0,0
CC(Oc1ccc(Br)cc1)C(=O)NCc1ccccn1 (centres undefined),-2,3,.,-1
Cc1ccc(CN2CCSc3ccc(C(=O)NCCCN4CCOCC4)cc32)cc1,9,162*,2,i
COc1ccccc1-c1cnc2c(c1)C(=O)N([C@@H](C)CO)C[C@H](C)[C@@H](CN(C)Cc1cccc(F)c1)O2,.,.,3,.
O=C(N/N=C/c1cc([N+](=O)[O-])cc([N+](=O)[O-])c1O)/C(=C\c1cccs1)NC(=O)c1ccccc1,37*,-6,-1,0
CCCC1=[N+](CC(=O)c2ccccc2)CCn2c(C)ccc21,35*,-4,2,1
COc1ccc2cc(C(=O)NCc3ccco3)c(=Nc3ccc(C(=O)O)cc3)oc2c1,25,14,2,-4
Cc1c(Cl)cccc1NC(=O)CC1SCCNC1=O (centres undefined),4,2,-2,i
Cc1ccc(S(=O)(=O)Nc2ccc3c(c2)C(=O)N([C@H](C)CO)C[C@@H](C)[C@H](CN(C)C(=O)Nc2cccc4ccccc24)O3)cc1,.,.,1,.
COc1cc2c(C#N)c(N3CCOCC3)nc(N)c2c(N)n1,8,32*,-1,0
COc1ccc2c(C)c(CC(=O)N3C[C@H]4C[C@@H](C3)c3cccc(=O)n3C4)c(=O)oc2c1C,14,134*,0,0
O=C(NCc1ccccc1Cl)c1cnc2n(c1=O)CCS2,-12,2,0,0
CCCCCCCCCC[n+]1cccc2c3ccccc3ccc21,4,29*,.,-1
Cc1csc(Nc2nc(N)c(C(=O)Nc3ccccc3)o2)n1,35*,-1,-2,i
CNC[C@@H]1Oc2ccc(NC(=O)Nc3ccc(F)cc3)cc2C(=O)N([C@@H](C)CO)C[C@H]1C,.,.,4,.
CN(C)C(=O)COC(=O)c1cc(Cl)cc(Cl)c1N,5,127*,-1,0
O=c1[nH]c2ccc(Cl)cc2c(O)c1-c1ccccc1,-4,34*,-1,-3
Cc1nc2ccccn2c(=O)c1NC(=O)c1cccc2ccccc12,31*,0,-1,-1
COc1ccc(C(CNC(=O)c2ccc(NS(=O)(=O)c3ccccc3)cc2)N2CCOCC2)cc1 (centres undefined),-4,1,0,i
C[C@H]1CN([C@@H](C)CO)C(=O)c2cccc(NC(=O)Nc3cccc4ccccc34)c2O[C@H]1CN(C)Cc1ccc(-c2ccccc2)cc1,.,.,-2,.
CCCSc1nc(N)c2c3c(sc2n1)CN(C)CC3,27,41*,-1,-1
SMILES,GDH-TPI inh,FBA Mtb inh,Mtb BioA inh,Vc quorum ag
COC(=O)N/N=C\C=C\c1ccc2c(c1)OCO2,44*,3,-1,-1
COc1ccc(/C=C2\SC(=O)N(CC(=O)NNC(=O)c3ccccc3O)C2=O)cc1,33*,-1,.,0
COc1ccc(-c2cc(=Nc3cccc(C(=O)O)c3)c3cc(C)ccc3o2)cc1,22,+,.,i
O=C(c1cnc2ccccc2n1)N1CCN(c2ccc(C(F)(F)F)cn2)CC1,31*,-4,.,-1
CCn1cc(/C=C(\NC(=O)c2cc(OC)c(OC)c(OC)c2)C(=O)NCCN2CCOCC2)c2ccccc21,30,-4,.,i
O=C(CNc1ccc2ccccc2c1)N/N=C/c1ccc(C(=O)O)cc1,11,-1,1,0
O=C1NC(c2cccs2)Nc2ccccc21 (centres undefined),8,9,-1,-1
CCC1CCCCN1Cc1nc2ccccc2c(=O)n1CC(C)=O (centres undefined),19,-2,0,0
O=C(N/N=C/c1ccco1)c1cc2ccccc2o1,49*,3,1,i
O=C1C=C(c2ccoc2)N2CCC[C@H]2C1,39*,1,-2,i
C[C@@H]1CN([C@H](C)CO)C(=O)Cc2cc(NS(=O)(=O)c3cn(C)cn3)ccc2O[C@@H]1CN(C)Cc1ccncc1,.,.,-4,.
CCOc1ccc(CCNC(=O)COC(=O)Cc2c[nH]c3ccccc23)cc1OCC,7,-2,-1,-1
CN[C@@H]1[C@H](O)[C@H](NC)[C@H]2O[C@@]3(O)C(=O)C[C@@H](C)O[C@H]3O[C@@H]2[C@H]1O,-6,1,-1,72*
COc1ccc(-c2cc(C(=O)Nc3ccc(S(=O)(=O)Nc4onc(C)c4C)cc3)c3ccccc3n2)cc1OC,42*,9,.,0
CC(C)=CCc1c(O)cc2c(=O)c3ccc(O)cc3oc2c1O,6,1,1,-1
CCCn1c(-c2ccc[nH]c2=O)nc2cc(C)c(C)cc21,2,115*,.,i
CCn1c(SCC(=O)N/N=C/C(C)=C/c2ccco2)nnc1-c1ccccc1,22,-1,0,i
CCOc1ccc(-c2nc(S(=O)(=O)c3ccccc3)c(NCc3cccnc3)o2)cc1,7,8,35,0
O=C(O)CC/C(=C/c1cccc(NC(=O)c2ccccc2Cl)c1)c1nc2ccccc2s1,37*,12,.,.
C[C@@H]1CN([C@H](C)CO)C(=O)c2cccc(NS(=O)(=O)c3cn(C)cn3)c2O[C@@H]1CN(C)C(=O)Nc1ccccc1,.,.,0,.
CCCCOc1ccccc1C(=O)NNC(=S)NC(=O)c1ccccc1[N+](=O)[O-],31*,-5,-2,0
C[C@@H]1CN([C@@H](C)CO)C(=O)Cc2cc(NC(=O)CCN3CCOCC3)ccc2O[C@@H]1CN(C)Cc1ccccc1,.,.,-2,.
O=C(Oc1ccc2c3c(c(=O)oc2c1)CCCC3)c1ccco1,-6,99*,1,1
O=C(N/N=C/c1cc(Cl)cc([N+](=O)[O-])c1O)c1ccc2c(c1)OCO2,17,-5,-2,i
CO[C@@H]1CN(C)C(=O)c2ccc(NC(=O)Nc3cccc(F)c3)cc2OC[C@H](C)N(C(=O)Nc2c(C)noc2C)C[C@@H]1C,.,.,3,.
N#Cc1c(N)n(C2CCCCC2)c2nc3ccccc3nc12,14,117*,0,1
Cc1c(C2(O)CCCCC2)[nH]c2ncccc12,6,1,0,-4
Cc1ccc(/C=C/C(=O)OCn2nnc3ccccc3c2=O)o1,34*,1,1,0

# High-throughput results from PubChem BioAssay.
